Screening results from PubChem.
Rows were chosen to be rich in hits. Some 12% of all compounds tested hit in one or more screens of this group.
Pf growth 96h – inhibits malaria parasite growth, 96 h; P. falciparum luciferase reporter growth, 96 h; Potency, µM (doses to about 28.7 µM), without a hit: at the top dose activity change, negative = inhibition, actives largely listed as inhibitors; actives 6.9% (n = 320,000); AID 504834; further: on the % scale 0 is the no-effect control and ±100 the full control effect
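Compounds incubated with erythrocytes infected by luciferase-expressing P. falciparum (2% hematocrit, 0.05% parasitemia final) for 96 hours, 37 C in 5% CO2. Growth inhibition scored as decreased luciferase luminescence.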
Pf growth 48h – inhibits P. falciparum growth in the first generation, 48 h; P. falciparum luciferase growth in erythrocytes, 48 h; Potency, µM (series often up to 28.7 µM), for inactives: at the top dose activity change, negative = inhibition, actives largely listed as inhibitors; actives 5.9% (n = 310,000); AID 504832; further: on the % scale 0 is the no-effect control and ±100 the full control effect
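Compounds are pin-transferred into medium, infected erythrocytes (2% hematocrit, 0.1% parasitemia final) are added, and plates sit one parasite generation at 37 C in 5% CO2. Detection reagent is then added and luminescence measured.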
SARS PLP yeast – inhibitors of SARS-CoV papain-like protease in yeast; actives 0.19% (n = 330,000); AID 485353; S. cerevisiae expressing SARS-CoV PLpro, growth rescue; Potency, µM (top dose mostly 32.9 µM), for inactives: at the highest dose activity, positive = growth rescue, usual class: activators; calls by dose curve; further: 0% is about no effect; nearly all actives have a fitted effect of over 55% in size
AmpC detergent – inhibitors of E. coli AmpC beta-lactamase with detergent | P00811 | Potency, µM (series often up to 114 µM), for inactives: at the top dose activity change, negative = inhibition, usual class: inhibitors | actives 0.041% (n = 370,000) | AmpC hydrolysis of nitrocefin, absorbance 480 nm, 0.01% Triton;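 further: 0% = no-compound wells and -100% = no-enzyme wells; nearly all actives have a fitted effect of over 25% in size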
Target sequence (P00811 whole entry, looked up): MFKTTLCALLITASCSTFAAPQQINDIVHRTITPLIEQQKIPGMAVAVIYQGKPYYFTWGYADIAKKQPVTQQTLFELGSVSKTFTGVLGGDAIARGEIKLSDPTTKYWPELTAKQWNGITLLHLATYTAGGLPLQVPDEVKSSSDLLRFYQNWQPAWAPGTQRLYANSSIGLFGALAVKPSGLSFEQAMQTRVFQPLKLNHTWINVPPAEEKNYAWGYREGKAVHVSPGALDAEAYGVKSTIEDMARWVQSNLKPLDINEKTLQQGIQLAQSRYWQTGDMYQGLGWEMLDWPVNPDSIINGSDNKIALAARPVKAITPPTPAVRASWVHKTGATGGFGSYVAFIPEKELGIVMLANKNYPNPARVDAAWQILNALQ
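20 mM phosphate pH 7.0 + 0.01% (detergent screen) or 0.0001% Triton X-100; 5.3 nM AmpC reagent; cpd preinc 15 min RT; nitrocefin (800 uM stock) to start; A480 q20 s × 4 min; Activity was normalised to no-enzyme and no-compound control wells.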
AmpC inh no detg – blocks E. coli AmpC beta-lactamase in detergent-free assay; AmpC nitrocefin hydrolysis, absorbance 480 nm, 0.0001% Triton; AID 485341; actives 0.52% (n = 330,000); Potency, µM (series often up to 57.1 µM), for inactives: at the highest dose activity change, negative = inhibition, usual class: inhibitors; P00811;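 further: plate controls were no compound for no effect and no enzyme for full effect; nearly all actives have a fitted effect of over 20% in size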
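20 mM phosphate pH 7.0 + 0.01% (detergent screen) or 0.0001% Triton X-100; 5.3 nM AmpC reagent; cpd preinc 15 min RT; nitrocefin (800 uM stock) to start; A480 q20 s × 4 min; Activity was normalised to no-enzyme and no-compound control wells.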
Sm TGR block – inhibitors of Schistosoma mansoni thioredoxin glutathione reductase | Q962Y6 | purified TGR, DTNB reduction, TNB absorbance 405 nm | Potency, µM (titrated, usually from 114 µM), inactives show top-dose activity change, negative = inhibition, most hits filed as inhibitors | actives 3% (n = 360,000); further: on the % scale 0 is the no-effect control and ±100 the full control effect; nearly all actives have a fitted effect of over 60% in size
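First, TGR (20 nM dispensed) and NADPH were mixed with compound. Second, a 15 min room-temperature incubation followed. Third, further NADPH and then DTNB were added to start the reaction. Finally, TNB absorbance was monitored kinetically.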
* marks the source's active call; other numbers are inactive results; i = inactive; ? = inconclusive; / = no result shown; [ ] = remark or other dose. Unless noted, the call rests on the fitted dose curve; in most records, active means well fitted curve in the direction sought with a large enough effect; inconclusive means small, poorly fitted or top-dose-only effect, or another doubt; inactive means no such curve, though single readings can be large; an effect the other way counts as inactive or inconclusive. Potency means the concentration at half of the fitted maximal effect.

SMILES	Pf growth 96h	Pf growth 48h	SARS PLP yeast	AmpC detergent	AmpC inh no detg	Sm TGR block
COC(=O)NNC(=O)C12CC3CC(CC(C3)C1)C2	4.15µM*	3.4%	-5.3%	?	6.8%	0.0%
Cc1cccn2c(=O)c3cc(C(=O)NCc4ccco4)c(=N)n(CCc4ccccc4)c3nc12	0.586µM*	0.586µM*	-0.7%	-4.6%	-2.6%	?
Cc1c(C(=O)N2CCCCCC2)c(S(=O)(=O)Nc2cccc(C#N)c2)c(C)n1C	/	/	/	0.2%	/	-6.1%
CC(C)Cn1c(N)c(C(=O)CCl)c(=O)n(C)c1=O	?	-14.7%	-8.9%	-10.1%	-13.6%	20µM*
NC(=O)c1ccc[n+](Cc2ccc(-c3ccccc3)cc2)c1	7.38µM*	/	-1.1%	-13.7%	-0.5%	3.7%
Cc1ccc(CNC(=O)Nc2ccccc2)c(C)c1	93.8%	62.4%	-0.9%	-9.3%	-36.8%	-11.4%
CC(=O)Nc1ccc(NS(=O)(=O)c2ccccc2)c2ccccc12	4.9%	/	-3.3%	0.1%	-17.0%	0.3%
O=C(CCn1nc(-c2ccccc2)ccc1=O)N1CCOCC1	1.31µM*	4.5%	2.4%	1.9%	-18.0%	-9.3%
CC(=O)Nc1ccc2nc(CN3CCN(CC(C)C)C(CCO)C3)ccc2c1 (stereo not drawn)	-10.4%	7.3%	-0.7%	5.7%	-9.5%	?
O=C(NC1CCCC1)c1ccc(Cl)s1	3.7%	?	-6.8%	-5.8%	-21.2%	0.0%
COC(=O)C1=C(c2ccc(OC(F)(F)F)cc2)C[C@@H]2CC[C@H]1N2C(=O)NC1CCCCC1	?	?	1.4%	1.8%	119.3%	?
CCN1CCN(Cc2ccc(NC(=O)c3ccc(C)c(NC(=O)c4nccnc4N)c3)cc2C(F)(F)F)CC1	2.62µM*	5.22µM*	1.1%	-8.5%	150.2%	15.9%
CC(C)(C)NNC(=S)Nc1cccc(C(F)(F)F)c1	?	-20.9%	0.4%	9.0%	-0.8%	-17.1%
COCCCNC(=O)CSC1=Nc2ccccc2C2=NC(c3ccccc3)C(=O)N12 (stereo not drawn)	?	-0.8%	0.8%	0.5%	-3.5%	3.3%
COc1ccc(CCNC(=O)CCCn2c(SCC(N)=O)nc3cc4c(cc3c2=O)OCO4)cc1OC	?	1.1%	-0.1%	-5.3%	-1.9%[11.4 µM]	4.7%
COc1ccc(C(=O)Nc2ccc(Cl)c(S(=O)(=O)N3CCOCC3)c2)cc1	/	/	0.6%	/	-7.5%	/
COc1cccc(C(N)CC(=O)O)c1 (stereo not drawn)	8.28µM*	14.6%	?	?	-16.1%	-21.6%
CCOC(=O)c1cc(-c2ccccc2)sc1NC(=O)C(C)Sc1nnc(C)s1 (stereo not drawn)	?	13.1µM*	-16.5%	10.3%	117.1%	5.0%
CCc1ccc(CNC(=O)c2nn(-c3ccc(OC)c(Cl)c3)c(=O)c3c2c2ccccc2n3C)cc1	/	/	/	2.3%	/	?
COCc1nnc(SCC(=O)NC(C)c2ccccc2)n1-c1ccccc1 (stereo not drawn)	/	-10.9%	-1.5%	-1.6%	0.398µM*	-16.0%
CN1CCN(c2ccc(Cl)cc2NC(=O)c2ccc([N+](=O)[O-])cc2)CC1	?	?	-0.1%	-12.8%	-13.8%	1.8%
O=C(N/N=C\c1cccnc1)c1ccc(Cl)s1	?	4.4%	-1.5%	-7.3%	-17.4%	-16.8%
COCCCNc1ncnc2c1c(-c1ccccc1)cn2-c1ccc(C)c(Cl)c1	/	/	/	2.3%	/	1.3%
O=C1C(Cl)=C(NCCN2CCCCC2)C(=O)c2ccccc21	?	-26.5%	29.6%	8.1%	-37.2%	22.4µM*
CC(C)c1nnc(NC(=O)CCS(=O)(=O)c2ccccc2)s1	18.1%	0.0%	1.7%	1.5%	-10.9%	17.8µM*
SMILES	Pf growth 96h	Pf growth 48h	SARS PLP yeast	AmpC detergent	AmpC inh no detg	Sm TGR block
COc1cc(CNc2ccccc2)c([N+](=O)[O-])cc1OC	i	13.1µM*	-1.7%	-6.5%	-11.7%	-9.3%
CCOc1ccc(-c2cc(-c3nc(-c4ccc(OC)c(OC)c4)no3)[nH]n2)cc1	/	/	/	-7.6%	/	-0.2%
COc1ccc(C(CNC(=O)C(C)Oc2ccc(Br)cc2)N2CCCC2)cc1 (stereo not drawn)	?	11.7µM*	1.5%	?	35.9%	-2.9%
CCN(CC(=O)Nc1ccccc1C(F)(F)F)C(=O)c1oc2c(Cl)cccc2c1C	?	?	-2.9%	-16.5%	44.4%	-5.6%
COc1ccc(NC(=O)c2sc3cc(C(F)(F)F)cnc3c2-c2cccs2)cc1	11.7µM*	/	2.3%	1.0%	-20.0%	0.8%
Cc1cccc(S(=O)(=O)N2CCN(Cc3ccc4c(c3)OCO4)CC2)c1	0.738µM*	16.1%	3.1%	-9.4%	19.7%	1.7%
O=[N+]([O-])CC(=Nc1ccc(F)cc1)N/N=C\c1oc(O)c2ccccc12	28.5%	61.6%	-0.2%	0.8%	-58.3%	11.2µM*
COC(=O)c1sccc1NC(=O)Nc1ccccc1F	9.28µM*	60.3%	-9.6%	-0.5%	-24.7%	-0.4%
CCC(SC1=N/C(=C/c2ccccc2)C(=O)N1c1ccccc1)C(=O)Nc1cc(C)on1 (stereo not drawn)	10.2%	5.86µM*	-4.6%	-14.2%	-38.7%	-5.7%
Cc1nc2c(C(=O)NCc3ccccc3Cl)cnn2c(C)c1Cc1c(F)cccc1Cl	/	/	/	7.3%	/	9.7%
O=[N+]([O-])c1cccnc1Oc1ccc(F)cc1	?	9.1%	0.2%	-10.3%	-19.6%	8.4%
CCOC(=O)c1ccc(NS(=O)(=O)c2cc3c(cc2C)n(C)c(=O)c(=O)n3C)cc1	/	/	/	12.5%	/	3.7%
C=CC[N+](C)(C)c1ccc(CCC(=O)CCc2ccc([N+](C)(C)CC=C)cc2)cc1	0.147µM*	0.147µM*	/	-3.2%	23.6%	2.3%
O=C(COC(=O)COc1ccccc1)Nc1cccc([N+](=O)[O-])c1	56.8%	39.1%	-3.4%	4.3%	-43.1%	4.6%
